For some of these results: Measured potencies and affinities stand elsewhere.
How the values were obtained:
Design in all cases: scale not given: direction of the effect not stated beside the values
[1] = biological target: Protein translocase subunit SecA (Escherichia coli (strain K12)) (UniProt P10408); assay: Assay to Identify E. coli SecA ATPase Inhibitors; format: functional; conditions: 30 µM
[2] = biological target: T1, Ubiquitin-activating enzyme e1, putative (Leishmania donovani (strain BPK282A1)) (UniProt E9BSI1); assay: Leishmania donovani Ubiquitin Activating Enzyme (LdE1); format: functional; conditions: 30 µM
T1 sequence (whole entry): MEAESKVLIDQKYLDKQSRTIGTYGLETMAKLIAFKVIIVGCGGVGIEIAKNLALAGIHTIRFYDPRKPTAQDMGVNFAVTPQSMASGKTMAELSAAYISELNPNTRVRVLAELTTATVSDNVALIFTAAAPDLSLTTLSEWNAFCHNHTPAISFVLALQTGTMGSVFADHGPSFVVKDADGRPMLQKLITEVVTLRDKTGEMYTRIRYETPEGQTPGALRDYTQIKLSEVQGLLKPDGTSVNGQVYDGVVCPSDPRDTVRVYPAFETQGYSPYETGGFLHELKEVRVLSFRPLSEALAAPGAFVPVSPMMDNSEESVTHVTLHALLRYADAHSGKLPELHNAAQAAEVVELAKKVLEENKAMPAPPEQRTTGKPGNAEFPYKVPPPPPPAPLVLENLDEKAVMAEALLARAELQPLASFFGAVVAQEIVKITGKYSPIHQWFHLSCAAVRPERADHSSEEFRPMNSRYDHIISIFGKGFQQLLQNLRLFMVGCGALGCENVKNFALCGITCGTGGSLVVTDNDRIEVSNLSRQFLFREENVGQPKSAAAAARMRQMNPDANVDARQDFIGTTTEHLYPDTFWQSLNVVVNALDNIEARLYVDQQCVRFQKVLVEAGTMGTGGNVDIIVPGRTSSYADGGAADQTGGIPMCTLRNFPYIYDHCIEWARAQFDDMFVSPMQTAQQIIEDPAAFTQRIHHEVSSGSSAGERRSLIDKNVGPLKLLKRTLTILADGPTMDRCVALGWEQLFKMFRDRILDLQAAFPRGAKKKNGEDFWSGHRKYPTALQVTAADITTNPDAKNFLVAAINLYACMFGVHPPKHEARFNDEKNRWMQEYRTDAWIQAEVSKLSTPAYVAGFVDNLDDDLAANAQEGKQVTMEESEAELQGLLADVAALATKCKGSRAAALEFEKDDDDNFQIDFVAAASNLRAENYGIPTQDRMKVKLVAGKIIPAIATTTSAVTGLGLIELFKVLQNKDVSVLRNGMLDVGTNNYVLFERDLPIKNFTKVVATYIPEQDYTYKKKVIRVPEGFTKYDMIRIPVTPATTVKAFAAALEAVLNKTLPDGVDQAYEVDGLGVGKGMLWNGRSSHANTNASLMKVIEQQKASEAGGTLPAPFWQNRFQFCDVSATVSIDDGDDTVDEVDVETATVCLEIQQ

[3] = biological target: AMP-activated protein kinase, AMPK (Homo sapiens) (UniProt P54646+O43741+P54619+Q9UGJ0+Q9Y478+Q13131+Q9UGI9); assay: AMP-dependent Kinase enzyme assay. An in vitro enzyme assay that detects ADP turnover that is directly proportional to AMPK activity. This uses naive AMPK that is activated during the assay with MK-8722; format: functional; conditions: 30 µM
[4] = biological target: Sialic acid-binding Ig-like lectin 9 (Homo sapiens) (UniProt Q9Y336); assay: Hs-Siglec9 ALPHAscreen SOP 20170721; conditions: 10 µM
Trypanosoma cruzi = assay: Trypanosoma cruzi phosphomannomutase and mannose-1-phosphate guanylyltransferase assay; format: functional; conditions: 10 µM
[5] = biological target: T2, Arginase-2, mitochondrial (Homo sapiens) (UniProt P78540); assay: in vitro enzyme assay to detect the production of urea directly proportional to the activity of Arginase II; format: functional; conditions: 33.3 µM; further: in the data most compounds retested in dose-response had high values
T2 sequence (whole entry): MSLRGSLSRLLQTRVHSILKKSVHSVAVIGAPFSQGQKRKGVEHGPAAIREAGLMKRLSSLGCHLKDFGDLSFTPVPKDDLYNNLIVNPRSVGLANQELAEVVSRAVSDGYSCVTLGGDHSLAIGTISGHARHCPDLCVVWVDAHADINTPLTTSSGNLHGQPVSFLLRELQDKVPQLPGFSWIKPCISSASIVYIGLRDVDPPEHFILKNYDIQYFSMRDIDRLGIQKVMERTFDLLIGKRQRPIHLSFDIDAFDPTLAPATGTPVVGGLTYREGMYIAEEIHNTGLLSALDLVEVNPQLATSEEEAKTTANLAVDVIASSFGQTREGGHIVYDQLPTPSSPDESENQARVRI

[6] = biological target: T3, Proteasome subunit beta (Trypanosoma cruzi) (UniProt O96673); assay: Trypanosoma cruzi proteasome chymotrypsin-like activity (TcProtChymo) assay.; further: in the data most compounds retested in dose-response had high values; format: functional; conditions: 9.37 µM
T3 sequence (whole entry): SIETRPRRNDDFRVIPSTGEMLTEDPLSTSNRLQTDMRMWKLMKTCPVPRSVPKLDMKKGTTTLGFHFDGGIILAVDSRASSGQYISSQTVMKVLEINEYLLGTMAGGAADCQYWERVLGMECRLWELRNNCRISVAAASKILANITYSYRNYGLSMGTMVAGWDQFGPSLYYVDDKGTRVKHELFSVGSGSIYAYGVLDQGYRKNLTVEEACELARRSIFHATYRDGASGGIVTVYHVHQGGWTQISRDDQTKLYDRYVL

Homo sapiens = species on record: Homo sapiens; assay: To identify inhibition of the IFN signalling (Jak-Stat) pathway via expression of an eGFP reporter gene under the control of an IFN-stimulated response element (ISRE) containing MxA promoter.; format: functional; conditions: 30 µM
[7] = biological target: T4, Tyrosyl-tRNA synthetase, putative (Trypanosoma cruzi (strain CL Brener)) (UniProt Q4DSP6); assay: Trypanosoma cruzi tyrosyl tRNA synthetase (TcYRS) _High Tyrosine SOP; format: functional; conditions: 30 µM; further: in the data most compounds retested in dose-response had high values
T4 sequence (whole entry): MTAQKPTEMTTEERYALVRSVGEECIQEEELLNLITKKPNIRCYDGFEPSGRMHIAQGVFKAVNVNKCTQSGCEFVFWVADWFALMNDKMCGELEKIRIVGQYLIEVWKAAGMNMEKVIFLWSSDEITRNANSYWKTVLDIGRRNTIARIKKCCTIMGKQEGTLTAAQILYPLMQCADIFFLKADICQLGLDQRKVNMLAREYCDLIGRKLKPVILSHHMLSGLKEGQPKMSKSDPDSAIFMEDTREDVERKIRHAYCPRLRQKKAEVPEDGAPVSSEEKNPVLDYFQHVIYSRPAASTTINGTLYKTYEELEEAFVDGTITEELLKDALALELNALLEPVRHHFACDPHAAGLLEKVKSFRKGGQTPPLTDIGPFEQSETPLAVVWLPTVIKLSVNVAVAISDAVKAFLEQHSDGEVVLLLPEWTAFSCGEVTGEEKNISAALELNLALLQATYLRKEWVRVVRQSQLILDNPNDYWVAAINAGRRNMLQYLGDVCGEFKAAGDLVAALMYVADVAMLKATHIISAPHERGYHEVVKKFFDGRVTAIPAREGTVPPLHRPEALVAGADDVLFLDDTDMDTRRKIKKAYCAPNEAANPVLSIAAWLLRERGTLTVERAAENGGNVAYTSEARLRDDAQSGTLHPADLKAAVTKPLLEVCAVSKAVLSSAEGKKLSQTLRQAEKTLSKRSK

[8] = biological target: T4, Tyrosyl-tRNA synthetase, putative (Trypanosoma cruzi (strain CL Brener)); assay: Trypanosoma cruzi tyrosyl tRNA synthetase (TcYRS) SOP; format: functional; conditions: 30 µM
[9] = biological target: Chromo domain-containing protein 1 (Saccharomyces cerevisiae (strain ATCC 204508 / S288c) (Baker's yeast)) (UniProt P32657); assay: ScCHD-1 Enzyme Inhibition Assay; format: functional; conditions: 30 µM; further: in the data most compounds retested in dose-response had high values
Chain of Chromo domain-containing protein 1 (Saccharomyces cerevisiae (strain ATCC 204508 / S288c) (Baker's yeast)) (P32657 whole entry, the tested form may be a part): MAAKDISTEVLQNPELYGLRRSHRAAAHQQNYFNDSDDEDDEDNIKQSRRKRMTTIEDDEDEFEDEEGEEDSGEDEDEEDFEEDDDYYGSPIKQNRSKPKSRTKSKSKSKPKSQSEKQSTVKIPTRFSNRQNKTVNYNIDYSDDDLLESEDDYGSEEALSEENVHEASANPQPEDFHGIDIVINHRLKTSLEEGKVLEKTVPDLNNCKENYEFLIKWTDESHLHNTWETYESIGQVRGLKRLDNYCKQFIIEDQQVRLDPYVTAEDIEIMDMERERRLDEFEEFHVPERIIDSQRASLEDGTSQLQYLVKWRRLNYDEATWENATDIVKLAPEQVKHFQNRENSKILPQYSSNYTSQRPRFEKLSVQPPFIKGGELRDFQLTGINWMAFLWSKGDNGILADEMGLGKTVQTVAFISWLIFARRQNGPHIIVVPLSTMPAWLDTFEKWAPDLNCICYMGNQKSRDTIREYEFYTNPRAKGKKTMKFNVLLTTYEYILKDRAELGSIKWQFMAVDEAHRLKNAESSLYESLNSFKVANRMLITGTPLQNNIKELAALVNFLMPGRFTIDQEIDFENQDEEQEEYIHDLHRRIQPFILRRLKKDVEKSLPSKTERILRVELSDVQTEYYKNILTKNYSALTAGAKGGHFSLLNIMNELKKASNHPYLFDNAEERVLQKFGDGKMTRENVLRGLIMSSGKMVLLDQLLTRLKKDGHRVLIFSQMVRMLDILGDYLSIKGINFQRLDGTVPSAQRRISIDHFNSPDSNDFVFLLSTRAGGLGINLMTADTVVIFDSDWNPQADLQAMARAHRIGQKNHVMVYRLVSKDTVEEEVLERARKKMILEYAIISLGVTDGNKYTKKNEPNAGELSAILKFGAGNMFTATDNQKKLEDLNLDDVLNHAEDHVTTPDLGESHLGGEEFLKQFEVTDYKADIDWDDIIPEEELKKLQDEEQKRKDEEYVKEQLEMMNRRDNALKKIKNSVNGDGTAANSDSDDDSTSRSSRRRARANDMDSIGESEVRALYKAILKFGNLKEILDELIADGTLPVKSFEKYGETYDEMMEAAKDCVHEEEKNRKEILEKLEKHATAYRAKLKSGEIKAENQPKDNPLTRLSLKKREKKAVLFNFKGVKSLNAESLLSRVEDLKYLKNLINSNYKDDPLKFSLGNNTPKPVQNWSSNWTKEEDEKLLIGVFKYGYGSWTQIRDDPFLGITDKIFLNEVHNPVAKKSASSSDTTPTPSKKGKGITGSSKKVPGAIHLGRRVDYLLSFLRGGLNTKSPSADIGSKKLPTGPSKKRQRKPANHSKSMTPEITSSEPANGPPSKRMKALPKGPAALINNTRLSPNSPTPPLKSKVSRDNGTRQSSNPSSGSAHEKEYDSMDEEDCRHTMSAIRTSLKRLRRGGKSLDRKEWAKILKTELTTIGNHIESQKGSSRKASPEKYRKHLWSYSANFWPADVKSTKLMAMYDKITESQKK

Chain of Protein translocase subunit SecA (Escherichia coli (strain K12)) (P10408 whole entry): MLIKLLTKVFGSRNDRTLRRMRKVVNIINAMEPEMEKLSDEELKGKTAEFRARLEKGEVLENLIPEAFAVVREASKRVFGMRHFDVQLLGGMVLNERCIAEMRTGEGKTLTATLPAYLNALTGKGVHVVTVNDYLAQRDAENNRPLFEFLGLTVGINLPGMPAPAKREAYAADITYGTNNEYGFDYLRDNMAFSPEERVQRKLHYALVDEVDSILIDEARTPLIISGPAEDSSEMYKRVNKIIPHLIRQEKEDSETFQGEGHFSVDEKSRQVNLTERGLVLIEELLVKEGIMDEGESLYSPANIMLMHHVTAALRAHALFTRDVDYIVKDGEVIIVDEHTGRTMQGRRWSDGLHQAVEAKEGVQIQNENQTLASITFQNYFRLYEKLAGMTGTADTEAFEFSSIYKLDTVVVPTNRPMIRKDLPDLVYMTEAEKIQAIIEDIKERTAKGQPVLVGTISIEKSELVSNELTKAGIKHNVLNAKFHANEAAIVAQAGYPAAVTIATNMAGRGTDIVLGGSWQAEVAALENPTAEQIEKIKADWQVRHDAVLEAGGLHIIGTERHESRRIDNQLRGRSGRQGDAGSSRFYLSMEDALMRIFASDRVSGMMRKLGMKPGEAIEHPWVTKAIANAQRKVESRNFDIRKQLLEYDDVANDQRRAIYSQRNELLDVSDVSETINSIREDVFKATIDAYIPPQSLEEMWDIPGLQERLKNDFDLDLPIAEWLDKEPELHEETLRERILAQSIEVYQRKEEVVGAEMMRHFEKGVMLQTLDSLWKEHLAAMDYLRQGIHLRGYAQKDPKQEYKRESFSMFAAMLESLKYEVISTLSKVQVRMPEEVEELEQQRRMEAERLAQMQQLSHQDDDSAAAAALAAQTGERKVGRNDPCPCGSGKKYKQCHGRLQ
Chain of Sialic acid-binding Ig-like lectin 9 (Homo sapiens) (Q9Y336 whole entry): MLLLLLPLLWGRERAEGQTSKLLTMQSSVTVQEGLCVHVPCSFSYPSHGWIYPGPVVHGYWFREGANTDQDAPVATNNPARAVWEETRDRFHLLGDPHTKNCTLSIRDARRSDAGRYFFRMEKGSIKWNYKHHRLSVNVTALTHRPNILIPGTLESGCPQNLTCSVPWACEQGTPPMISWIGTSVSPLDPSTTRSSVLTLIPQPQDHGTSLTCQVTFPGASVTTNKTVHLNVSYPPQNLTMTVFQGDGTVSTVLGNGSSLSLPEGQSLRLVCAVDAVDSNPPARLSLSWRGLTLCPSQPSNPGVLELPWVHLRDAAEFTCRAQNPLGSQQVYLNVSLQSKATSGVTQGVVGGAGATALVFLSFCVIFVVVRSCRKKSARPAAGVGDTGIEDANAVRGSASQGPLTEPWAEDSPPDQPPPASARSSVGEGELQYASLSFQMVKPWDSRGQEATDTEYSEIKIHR

Row | SMILES | Percent Effect [1] [%] | Percent Effect [2] [%] | Percent Effect [3] [%] | Percent Effect [4] [%] | Percent Effect (Trypanosoma cruzi) [%] | Percent Effect [5] [%] | Percent Effect [6] [%] | Percent Effect (Homo sapiens) [%] | Percent Effect [7] [%] | Percent Effect [8] [%] | Percent Effect [9] [%]
1 | Cc1noc2nc(C3CCN(Cc4cccnc4)CC3)cc(C(F)F)c12 | -3.07 | 1.35 | 4.19 | 1.16 | -6.32 | -1.16 | 2.03 | 25.1 | 2.15 | 3.9 | 1.36
2 | CSc1ncccc1C(=O)N1C[C@H]2CC[C@@H]1CN(c1ncccn1)C2 | -4.71 | 7.79 | 4.3 | 12.7 | 1.87 | -31.7 | 6.82 | -0.196 | 7.53 | 11.1 | -5.74
3 | COc1ccc(S(=O)(=O)N2CCC(S(C)(=O)=O)CC2)cc1C | -3.14 | 7.79 | 3.88 | 0.29 | 4.04 | 1.94 | 4.7 | -5.43 | 3.17 | 11.5 | -6.76
4 | CC(C)Nc1nc(N2CCOCC2)nc2c1CN(Cc1ccoc1)CC2 | -4.76 | 5.33 | 12.8 | 1.46 | -1.97 | 6.76 | 7.84 | 8.61 | 7.45 | 16.7 | -3.95
5 | CSCC(C)(O)CNC(=O)c1ccc(Br)cc1C (stereo not drawn) | 0.706 | 0 | 2.08 | -6.13 | -1.27 | -1.74 | 8.15 | -5.12 | 2.15 | 6.17 | 0.55
6 | Cc1cc(C(=O)N2CCC(c3nccn3Cc3ccncc3)CC2)no1 | -4.98 | 8.22 | 5.77 | -7.08 | -0.979 | 5.46 | 12.6 | 7.62 | 8.6 | 15 | -1.03
7 | c1ccc(Cn2cc(CNC3CCc4ncnn4C3)cn2)cc1 (stereo not drawn) | -3.66 | 6.33 | -0.419 | 1.15 | 0.923 | -3.66 | 5.66 | 4.51 | 3.12 | 10.1 | -19.2
8 | Cc1nnc(N2CCC(CN(C)C(C)C)CC2)c(C#N)c1C | -4.73 | 2.6 | -19 | -13.1 | 9.89 | -4 | 3.64 | 4.7 | 3.81 | 11.8 | -23.4
